From PubChem BioAssay (NCATS) come the findings set out here.

A short description of test [1]: qHTS Assay for Identifying Gametocytocidal Compounds (AID 743244). Also: potency is read from the fitted curve at half-maximal effect.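 As to max response: actives lower the fluorescent signal which means gametocytes are killed.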 Conditions: P. falciparum 3D7 stage III-V gametocytes, alamarBlue, 72 h; max response: stronger effect = lower value. The gist of the method:
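A resazurin-based viability read-out was applied to mature P. falciparum gametocytes: 72 h compound treatment, then 24 h dye incubation, with falling fluorescence signalling gametocytocidal effect.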

The nature of test [2]: qHTS assay for measurement of the activity of small molecule inhibitors on Zika virus induced Caspase-3 activity in human iPSC derived neural progenitor cells (hNPCs) (AID 1224857). Also: nearly all actives have a fitted effect of over 65% in size. The following applies: hNPCs ZIKV-induced caspase-3/7, Caspase-Glo luminescence, 6 h; series mostly up to 45.7 µM. The method in brief:
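Quantitative HTS format: human iPSC neural progenitors, 1 h compound pretreatment, ZIKV 2 FFU/cell for 6 h at 37 C. Percent inhibition derived from luminescent caspase-3/7 signal between uninfected and infected controls.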

Test [3] in a line: qHTS assay for measurement of the activity of small molecule inhibitors on Zika virus induced Caspase-3 activity in human astrocytoma cells (AID 1224859). Conditions: SNB-19 ZIKV-induced caspase-3/7, luminescence, 6 h; series mostly up to 45.7 µM. The gist of the method:
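Readout is luminescence from Caspase-Glo 3/7 added after a 6 h ZIKV infection (2 FFU/cell) of compound-pretreated (1 h) SNB-19 cells; data expressed as % inhibition versus uninfected and infected wells.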

Test [4] is described as follows: qHTS assay for cell viability of HEK293 cells (AID 743288). Also: nearly all actives have a fitted effect of over 50% in size. Conditions: ATP luminescence (CellTiter-Glo), 18 h, stronger effect = lower value. The gist of the method: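 Quantitative high-throughput screen: compounds were pinned onto parental HEK293 cells (2,000 per well) after a minimum 5 h settling at 37 C, incubated 18 h at 37 C, and intracellular ATP measured by luciferase luminescence.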

The nature of test [5]: qHTS assay to identify small molecule inhibitors of chordoma cells - UCH-2 (AID 1259356). The following applies: UCH-2 chordoma viability, CellTiter-Glo ATP luminescence, 48 h; series mostly up to 46.1 µM.
Test [6] is described as follows: qHTS assay for cell viability of the p53RE-bla HCT-116 cell line (AID 743292). Also: nearly all actives have a fitted effect of over 55% in size. Conditions: p53RE-bla HCT-116 viability, ATP luminescence, 16 h; series mostly up to 95 µM. The gist of the method:
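Readout: CellTiter-Glo luminescence after 30 min RT. Treatment: compounds in DMSO, 16 h, 37 C. Cells: CellSensor p53RE-bla HCT-116, 4,000/well, preincubated 5 h.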

Test [7] in a line: qHTS assay to identify small molecule inhibitors of chordoma cells - UCH-1 (AID 1259355). Also: nearly all actives have a fitted effect of over 55% in size. Also: potency is read from the fitted curve at half-maximal effect. Conditions: UCH-1 chordoma viability, CellTiter-Glo, 48 h, combination, with auranofin plus four topoisomerase inhibitors; series mostly up to 46.1 µM. The method in brief: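 A 48hr growth-inhibition format: each drug tested at 15 concentrations together with added auranofin, camptothecin, doxorubicin, rubitecan and topotecan, with cell viability quantified as CellTiter-Glo luminescence.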

Test [8] can be described thus: qHTS profiling of the MIPE4 collection as inhibitors of Plasmodium falciparum (3D7) proliferation (AID 743344; call rule not given here). The following applies: P. falciparum 3D7 in erythrocytes, SYBR Green DNA fluorescence, 72 h; at 28.5 µM (top of the series) unless noted. The method in brief:
(§1)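 Parasite DNA was quantified by SYBR Green I fluorescence (ex 485, em 535 nm) after overnight lysis in saponin/Triton buffer at room temperature. Cultures at 0.3% parasitemia and 2.5% hematocrit were first exposed to compound for 72 h at 37 C; signals were normalised to artemisinin (0.29 uM) and vehicle wells.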

Test [9] can be described thus: qHTS profiling of the MIPE4 collection as inhibitors of Plasmodium falciparum (DD2) proliferation (AID 743345; call rule not given here). The following applies: P. falciparum Dd2 in erythrocytes, SYBR Green DNA, 72 h; at 28.5 µM (top of the series) unless noted. The gist of the method:
as §1

Test [10] can be described thus: qHTS profiling of the MIPE4 collection as inhibitors of Plasmodium falciparum (DD2) proliferation (Rep 2) (AID 743346; call rule not given here). Conditions: P. falciparum Dd2 in erythrocytes, SYBR Green DNA, 72 h; at 28.5 µM (top of the series) unless noted. The gist of the method:
as §1

The nature of test [11]: qHTS profiling of the MIPE4 collection as inhibitors of Plasmodium falciparum (HB3) proliferation (AID 743347; call rule not given here). Conditions: P. falciparum HB3 in erythrocytes, SYBR Green DNA, 72 h; at 28.5 µM (top of the series) unless noted. The gist of the method: as §1

Where “and” joins values, the source holds several entries; their conditions need not be identical. Equal values may be shown once. Inconclusive results are not listed. A call without a number means that no potency is given here. Calls of active or inactive are those of the source. Unless noted, calls follow the shape of the dose curve; as a rule, active = well fitted curve in the direction sought with a large enough effect; inconclusive = small, poorly fitted or top-dose-only effect, or another doubt; inactive = no such curve, though single readings can be large; an effect the other way counts as inactive or inconclusive.

Take `Cc1nc2n(c(=O)c1CCN1CCC(c3noc4cc(F)ccc34)CC1)CCC[C@H]2O`: the max response in [1] was -12.7% (inactive). The outcome in [2] and in test [3] was inactive.
On to `NC(=NCCCCCCN=C(N)/N=C(\N)Nc1ccc(Cl)cc1)/N=C(\N)Nc1ccc(Cl)cc1`, for which the Potency in [1] is 7.08 µM (active). Moreover, the max response in test [4] was -23.7% (inactive) and -11.7% (inactive) and -27.9% (inactive). Moreover, the outcome in test [2] and in test [3] was inactive. For the same compound, in [5], the Potency result was “inactive”.
As to `CC(C)n1nc(-c2cc3cc(O)ccc3[nH]2)c2c(N)ncnc21`, the max response in test [1] was -4.02% (inactive). The compound was classed as inactive in [2] and in [3].
Consider `O=C(O)CNC(=O)c1ccccc1`, for which the max response in test [1] is 1.04% (inactive). The outcome in [2] and in test [3] was inactive. The Potency result in test [5] is “inactive”.
Regarding `CC1(C)OC[C@@H](COC(=O)CCc2ccc(OC[C@@H](O)CNCCNC(=O)N3CCOCC3)cc2)O1`, in test [1], the max response was -9.37% (inactive) and -4.75% (inactive). Further, the result in test [2] and in test [3] was inactive.
Consider `CCN(CCCCOC(=O)c1ccc(OC)c(OC)c1)C(C)Cc1ccc(OC)cc1` (configuration not stated), for which, in test [1], the max response is 14.8% (inactive). Also, the compound was called inactive in test [2] and in test [3]. Moreover, the Potency result in test [5] is “inactive”.
On to `O=c1ccc2ccccc2o1`, for which the max response is 15.4% (inactive) in test [1]; 8.9% (inactive) and -9.16% (inactive) and -5.08% (inactive) in test [4]. Also, the result in [6], in test [2] and in test [3] was inactive. Also, the Potency result in [5] was “inactive”.
In the case of `CC(O)C(=O)O` (configuration not stated), the max response in test [1] was -6.68% (inactive); in test [4], 1.72% (inactive). In addition, the compound was classed as inactive in [6], in [2] and in [3]. Also, the Potency entry in test [5] is “inactive”.
For the compound `Cc1ccnc(NS(=O)(=O)c2ccc(N)cc2)n1`, the max response in test [1] is 9.97% (inactive). Also, the result in test [2] was inactive. In addition, the Potency result in test [5] was “inactive”.
Turning to `CN(C)CC/C=C1/c2ccccc2COc2ccc(CC(=O)O)cc21`, the max response in test [1] is 3.04% (inactive). Besides, the call in test [2] was inactive.
`CCCCCCCCCCCCCCCCCC(=O)OCC(O)CO` (configuration not stated): the max response in [1] was -12.5% (inactive). Further, the outcome in test [2] was inactive. Further, in test [5], the Potency entry is “inactive”.
For `COc1ccc(CCN2CCC(Nc3nc4ccccc4n3Cc3ccc(F)cc3)CC2)cc1`, the Potency in [1] was 3.16 µM (active); in test [7], 31.6 µM (active). Besides, in test [2], the call was inactive.
As for `CCCN1CCCC[C@H]1C(=O)Nc1c(C)cccc1C`, the max response in test [1] was -10.7% (inactive). In test [2], the call was inactive. Moreover, the Potency result in test [5] was “inactive”.
As to `CCCCCCCCCCCCCCCC[N+](C)(C)CCN(Cc1ccc(OC)cc1)c1ncccn1`, the Potency in test [1] was 7.08 µM (active). Moreover, the outcome in test [2] was inactive. Further, the Potency result in test [5] is “inactive”.
`COc1cc2c(cc1OC)C(C(C(=O)N(CCc1ccc(OC)c(OC)c1OC)CCc1ccc(OC)c(OC)c1OC)c1ccccc1)=NCC2` (configuration not stated): the outcome in [2] was inactive. Also, the Potency entry in test [7] and in test [5] was “inactive” in each case.
With `C/C=C(/C(=C/C)c1ccc(O)cc1)c1ccc(O)cc1`, the max response in test [1] is -1.19% (inactive). In addition, in [2], the outcome was inactive. Also, the Potency entry in test [5] was “inactive”.
With `CCN(CC)C(=O)/C(C#N)=C/c1cc(O)c(O)c([N+](=O)[O-])c1`, the max response in test [1] is -6.8% (inactive). Also, the compound was classed as inactive in test [2]. For the same compound, in test [5], the Potency result is “inactive”.
For `COc1c2occc2c(OC)c2c(=O)cc(C)oc12`, the max response in [1] is 22.1% (inactive). Also, the compound was called inactive in test [2]. In test [5], the Potency result was “inactive”.
On to `Cc1cccc(C)c1NC(=O)CN1CCN(CCCC(c2ccc(F)cc2)c2ccc(F)cc2)CC1`, for which the max response in test [1] was 0.546% (inactive). This compound also had a parasite growth, % of DMSO control in test [8] of 13.4%. In addition, the parasite growth remaining, % of DMSO control (lower = more inhibition) in test [9] amounted to 52.4%. In addition, the parasite growth, % of control (lower = inhibition) in test [10] amounted to 19.6%. In addition, the growth, % of control in test [11] was 8.04%. Further, the outcome in test [2] was inactive. Also, the Potency result in test [7] and in [5] was “inactive” each time.
For the compound `O=C(CCCN1CCC(O)(c2ccc(Br)cc2)CC1)c1ccc(F)cc1`, the compound was called inactive in test [2]. Besides, in [5], the Potency entry was “inactive”.
Regarding `CN(C)C(=S)SC(=S)N(C)C`, the outcome in [6] and in test [2] was inactive. Also, the Potency entry in test [5] is “inactive”.
As for `CC(=O)OCC(=O)[C@@]12N=C(C)O[C@@H]1C[C@H]1[C@@H]3CCC4=CC(=O)C=C[C@]4(C)[C@H]3[C@@H](O)C[C@@]12C`, the max response in test [1] is -5.59% (inactive). Also, the call in [2] was inactive. The Potency entry in test [5] is “inactive”.
For `Cc1cc(O)c(C(C)C)cc1Cl`, the max response in [1] was -3.92% (inactive). In addition, in [2], the compound was classed as inactive. For the same compound, the Potency result in [5] was “inactive”.
